# Experimental data as given in the supplement of paper PMC5373622, “Screening for AMPA receptor auxiliary subunit specific modulators” (PLoS ONE, 2017).
# System: GRIA2
# Experiment: glutamate-evoked VSD slope (GluSlope), % of maximal glutamate response; higher = potentiation (PAM), active = hit call of the paper
# Details: 10 µM; glutamate: EC50 (3-4 uM); clone: A2R-stg (HEK293 GluA2flip(R) + stargazin)
# Description: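 lower means inhibition (NAM); Primary voltage-sensitive dye (FLIPR Blue) screen on TetON HEK293 cells expressing GluA2flip(R) with stargazin (A2R-stg). Compound at 10 uM was preincubated for 290 s, then about EC50 glutamate (3-4 uM) was added; fluorescence was read on an FDSS at 1 Hz. GluSlope is expressed as % of the mean maximal-glutamate (1 mM) slope after vehicle subtraction. Hits deviated more than 3 SD from the plate EC50-glutamate wells. One well per compound.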
row,Structure (SMILES),glutamate-evoked VSD slope
1,Cc1ccc(-n2nc3c(c2-n2cccc2)CN(C(=O)c2cnccn2)C3)cc1C,61.4% (inactive)
2,Cc1ccccc1OCC(=O)Nc1cc(C(=O)N2CCCC2)cn(C)c1=O,58.2% (inactive)
